Data as given in PubChem BioAssay (NCATS).
Inconclusive results are not listed. The source made the active and inactive calls. The call rests on the fitted dose curve; in most records, active means well fitted inhibition curve with a large enough effect; inconclusive means small, poorly fitted or top-dose-only effect; inactive means flat fitted curve, though single readings scatter.

Key:
Assay in all cases: qHTS profiling for inhibitors of Plasmodium falciparum proliferation (AID 504749); further: nearly all actives have a fitted effect of over 60% in size
[1] = tested on: 3D7; conditions: P. falciparum in erythrocytes, SYBR Green DNA, 72 h; series mostly up to 12.8 µM
Summary of the method: (§1)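 Three-day growth assay of blood-stage parasites in erythrocytes (0.3% parasitemia, 2.5% hematocrit) at 37 C, 5% CO2, quantified by SYBR Green DNA staining after overnight detergent lysis.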

[2] = tested on: ATS95; conditions: P. falciparum in erythrocytes, SYBR Green DNA, 72 h; series mostly up to 12.8 µM
Summary of the method: as §1

[3] = tested on: C2A; conditions: P. falciparum in erythrocytes, SYBR Green DNA, 72 h; series mostly up to 12.8 µM
Summary of the method: as §1

[4] = tested on: CP237; conditions: P. falciparum in erythrocytes, SYBR Green DNA, 72 h; series mostly up to 12.8 µM
Summary of the method: as §1

[5] = tested on: CP238; conditions: P. falciparum in erythrocytes, SYBR Green DNA, 72 h; series mostly up to 12.8 µM
Summary of the method: as §1

[6] = tested on: CP262; conditions: P. falciparum in erythrocytes, SYBR Green DNA, 72 h; series mostly up to 12.8 µM
Summary of the method: as §1

[7] = tested on: CP265; conditions: P. falciparum in erythrocytes, SYBR Green DNA, 72 h; series mostly up to 12.8 µM
Summary of the method: as §1

[8] = tested on: CP266; conditions: P. falciparum in erythrocytes, SYBR Green DNA, 72 h; series mostly up to 28.7 µM
Summary of the method: as §1

[9] = tested on: CP269; conditions: P. falciparum in erythrocytes, SYBR Green DNA, 72 h; series mostly up to 12.8 µM
Summary of the method: as §1

[10] = tested on: CP305; conditions: P. falciparum in erythrocytes, SYBR Green DNA, 72 h; series mostly up to 12.8 µM
Summary of the method: as §1

[11] = tested on: CP325; conditions: P. falciparum in erythrocytes, SYBR Green DNA, 72 h; series mostly up to 12.8 µM
Summary of the method: as §1

[12] = tested on: CP335; conditions: P. falciparum in erythrocytes, SYBR Green DNA, 72 h; series mostly up to 12.8 µM
Summary of the method: as §1

[13] = tested on: DIV30; conditions: P. falciparum in erythrocytes, SYBR Green DNA, 72 h; series mostly up to 12.8 µM
Summary of the method: as §1

[14] = tested on: Dd2; conditions: P. falciparum in erythrocytes, SYBR Green DNA, 72 h; series mostly up to 12.8 µM
Summary of the method: as §1

[15] = tested on: ECU; conditions: P. falciparum in erythrocytes, SYBR Green DNA, 72 h; series mostly up to 12.8 µM
Summary of the method: as §1

[16] = tested on: GB4; conditions: P. falciparum in erythrocytes, SYBR Green DNA, 72 h; series mostly up to 12.8 µM
Summary of the method: as §1

[17] = tested on: HB3; conditions: P. falciparum in erythrocytes, SYBR Green DNA, 72 h; series mostly up to 12.8 µM
Summary of the method: as §1

[18] = tested on: P93_24; conditions: P. falciparum in erythrocytes, SYBR Green DNA, 72 h; series mostly up to 12.8 µM
Summary of the method: as §1

[19] = tested on: PAD; conditions: P. falciparum in erythrocytes, SYBR Green DNA, 72 h; series mostly up to 12.8 µM
Summary of the method: as §1

[20] = tested on: PC26; conditions: P. falciparum in erythrocytes, SYBR Green DNA, 72 h; series mostly up to 12.8 µM
Summary of the method: as §1

Measured: Potency

O=C(Cc1cccs1)NC1C(=O)N2C(C(=O)[O-])=C(C[n+]3ccccc3)CSC12 (stereo not given)
inactive: [1] | [2] | [3] | [4] | [5] | [6] | [7] | [8] | [9] | [10] | [11] | [12] | [13] | [14] | [15] | [16] | [17] | [18] | [19] | [20]

CN1[C@@H]2CC[C@H]1CC(OC(=O)[C@@H](O)c1ccccc1)C2 (stereo not given in full)
inactive: [1] | [2] | [3] | [4] | [5] | [6] | [7] | [8] | [9] | [10] | [11] | [12] | [13] | [14] | [15] | [16] | [17] | [18] | [19] | [20]

C[N+](C)(C)CC(O)CC(=O)O (stereo not given)
inactive: [1] | [2] | [3] | [4] | [5] | [6] | [7] | [8] | [9] | [10] | [11] | [12] | [13] | [14] | [15] | [16] | [17] | [18] | [19] | [20]

C[C@@H]1CCC[C@H](C)N1NC(=O)c1ccc(Cl)c(S(N)(=O)=O)c1
inactive: [1] | [2] | [3] | [4] | [5] | [6] | [7] | [8] | [9] | [10] | [11] | [12] | [13] | [14] | [15] | [16] | [17] | [18] | [19] | [20]

CN1CCCC[C@@H]1CCN1c2ccccc2Sc2ccc(S(C)=O)cc21 (stereo not given in full)
inactive: [1] | [2] | [3] | [4] | [5] | [6] | [7] | [8] | [9] | [10] | [11] | [12] | [13] | [14] | [15] | [16] | [17] | [18] | [19] | [20]

CCCN(CCC)C(=O)[C@@H](CCC(=O)O)NC(=O)c1ccccc1
inactive: [1] | [2] | [3] | [4] | [5] | [6] | [7] | [8] | [9] | [10] | [11] | [12] | [13] | [14] | [15] | [16] | [17] | [18] | [19] | [20]
